The whole screen tested about 6,200 compounds, of which about 2,900 (47%) were called active. The set was probably picked from earlier hits. The list shows a part of the results. Unmarked numbers belong to inactive results. Rule as the data show it: active = inhibition above about 50%; inactive = the rest.
Assay: Mycobacterium tuberculosis growth inhibition, primary screen (AID 1259343)
Conditions: inhibition: at 10 µM, stronger effect = higher value; outcome: 10 uM

Question: With `c1ccc(CCc2cn(CC3COc4ccccc4O3)nn2)cc1` (configuration not stated) as the compound, how does the inhibition read?
Answer: 55.8% (active)

Question: For `Cc1ccc(S(=O)(=O)Nc2nc(-c3ccc(F)c(F)c3)cs2)cc1`, which inhibition is on record?
Answer: 80.1% (active)

Question: With `O=C(NCCc1ccc(C(F)(F)F)cc1)NCCc1cccs1` as the compound, how does the inhibition read?
Answer: 31.3%

Question: With `Cc1c(CN2CCCC(CNC(=O)c3cccs3)C2)[nH]c2ccc(Cl)cc12` (configuration not stated) as the compound, how does the inhibition read?
Answer: 78.8% (active)

Question: With `CCCc1cc(=O)[nH]c(-n2nc(C)cc2NC(=O)/C=C/c2ccc(OC)c(OC)c2)n1` as the compound, how does the inhibition read?
Answer: 102% (active)

Question: With `O=C(NN=Cc1ccc(F)cc1)c1cc(C23CC4CC(CC(C4)C2)C3)[nH]n1` as the compound, how does the inhibition read?
Answer: 10.7%

Question: With `Cc1ccc(C(=O)N=c2sccn2Cc2ccc(C(=O)NC(C)c3ccccc3)cc2)cc1` (configuration not stated) as the compound, how does the inhibition read?
Answer: -8.44%

Question: For `O=C(Nc1cccc(-c2ccc(F)cc2)c1)C1CCCN(C2CCSCC2)C1` (configuration not stated), which inhibition is on record?
Answer: 86.7% (active)

Question: For `Cc1ccc(CNC(=O)c2ccc(Br)o2)cc1F`, which inhibition is on record?
Answer: 16.3%

Question: With `CCc1ncc(CN2CCCC(C(=O)Nc3cccc(-c4ccc(F)cc4)c3)C2)cn1` (configuration not stated) as the compound, how does the inhibition read?
Answer: 77% (active)

Question: With `Cc1cc(C)cc(NC(=O)CSc2nccn(-c3ccc(F)cc3)c2=O)c1` as the compound, how does the inhibition read?
Answer: 48.7%

Question: With `Brc1ccccc1-c1nnc(CSc2nnnn2C2CC2)o1` as the compound, how does the inhibition read?
Answer: 28.9%

Question: With `CCC(CC)c1nnc(NC(=O)c2cc(C)cc(C)c2)s1` as the compound, how does the inhibition read?
Answer: 51.2% (active)

Question: With `CN(CC(N)=O)S(=O)(=O)c1cc2cc(Cl)ccc2s1` as the compound, how does the inhibition read?
Answer: 90.5% (active)

Question: For `CCOc1ccc2c(c1)C=C(C(=O)NCc1ccco1)CO2`, which inhibition is on record?
Answer: -9.65%

Question: With `O=C(CSc1nnc(SCC(=O)c2cccs2)s1)c1cccs1` as the compound, how does the inhibition read?
Answer: 96.8% (active)

Question: For `CCN(CC)c1ccc(N2C(=O)CNC2=S)cc1`, which inhibition is on record?
Answer: 54.3% (active)

Question: For `C=CCOc1ccc(C2c3c(oc4ccc(C)cc4c3=O)C(=O)N2c2nccs2)cc1` (configuration not stated), which inhibition is on record?
Answer: -15.9%

Question: Which inhibition does the source give for `COCCCC1CCN(Cc2nc(Cc3ccccc3Cl)no2)CC1` here?
Answer: 29.1%

Question: With `CC(=O)Nc1sc2c(c1-c1nc3ccccc3s1)CCN(C(C)C)C2` as the compound, how does the inhibition read?
Answer: 68.3% (active)

Question: With `O=C(NCc1ccccc1)c1ccc(C(F)(F)F)cc1` as the compound, how does the inhibition read?
Answer: 20.5%

Question: With `c1ccc(-c2noc(N3CCCCC3)c2CNCc2ccc3c(c2)OCO3)cc1` as the compound, how does the inhibition read?
Answer: 83.5% (active)

Question: For `Cc1cc(C(=O)N2CCC(C(=O)Nc3ccc(Oc4ccccc4F)cc3)CC2)c(C)o1`, which inhibition is on record?
Answer: inactive

Question: Which inhibition does the source give for `Cc1cccc2sc(N(Cc3ccccc3)C(=O)c3ccno3)nc12` here?
Answer: 35.8%

Question: With `O=C(CCl)Nc1ccc(Oc2ccc(Br)cc2)cc1` as the compound, how does the inhibition read?
Answer: 18.2%

Question: Which inhibition does the source give for `O=C(Nc1ccc(I)cc1)Nc1ccc(Cl)c(Cl)c1` here?
Answer: -0.68%

Question: For `O=[N+]([O-])c1ccc2[nH]c(O)c(N=Nc3cccc(C(F)(F)F)c3)c2c1`, which inhibition is on record?
Answer: -6.56%

Question: Which inhibition does the source give for `COC(=O)c1ccccc1NCc1cc(=O)oc2cc(O)c(O)cc12` here?
Answer: 75.9% (active)

Question: With `COC(=O)c1ccc(CSC(=S)N(C)C)cc1` as the compound, how does the inhibition read?
Answer: 82.1% (active)

Question: For `O=C(O)CCN(Cc1ccco1)c1nc(-c2cccc(Br)c2)nc2ccccc12`, which inhibition is on record?
Answer: 2.99%

Question: With `O=C(Cn1nnc(-c2ccccc2Cl)n1)Nc1ccc(I)cc1` as the compound, how does the inhibition read?
Answer: 32.1%

Question: With `CC(=O)Nc1ccc(C(=O)NC2CCC3CCCCC3C2)cc1` (configuration not stated) as the compound, how does the inhibition read?
Answer: -37.5%

Question: For `OCC1(CO)COC(c2ccccc2)=N1`, which inhibition is on record?
Answer: 56.2% (active)

Question: Which inhibition does the source give for `CC1=CC(=NNc2nc3ccccc3[nH]2)CC(C)(C)C1` here?
Answer: 24.5%

Question: For `CCCNC(=O)CSc1nc2ccccc2o1`, which inhibition is on record?
Answer: -21.7%

Question: With `CC(C)Oc1ccc(NC(=O)Cc2cccs2)cc1Cl` as the compound, how does the inhibition read?
Answer: 38%

Question: Which inhibition does the source give for `Cc1[nH]ccc2c1[nH]c1cc(=O)ccc12` here?
Answer: 90.6% (active)

Question: Which inhibition does the source give for `CC(C)c1ccc2c(c1O)CC[C@H]1C3=C(CC[C@]21C)C(=O)OC3` here?
Answer: 45%

Question: Which inhibition does the source give for `CC(C)C(NC(=O)C1=Cc2ccccc2OC1)c1cccs1` (configuration not stated) here?
Answer: 5.93%

Question: Which inhibition does the source give for `Fc1ccccc1-c1cnnc(NCCc2cccc(Cl)c2)n1` here?
Answer: 37.3%

Question: Which inhibition does the source give for `Oc1ccc(C=Nc2ccc3oc4ccccc4c3c2)c(O)c1O` here?
Answer: 95% (active)

Question: Which inhibition does the source give for `CC1CCC(N(C)C(=O)NCc2ncc(-c3ccccc3)o2)CC1` (configuration not stated) here?
Answer: 76.1% (active)

Question: For `NC(=O)COc1cccc(CN2CCCSc3ccccc32)c1`, which inhibition is on record?
Answer: 35.4%

Question: For `CC(C)OC(=O)c1ccc(NC(=O)CCCC(=O)O)cc1`, which inhibition is on record?
Answer: 50.8% (active)

Question: For `CC(C)Cc1csc2nc(Cc3cccs3)[nH]c(=O)c12`, which inhibition is on record?
Answer: 42%

Question: With `COc1cc2c(cc1OC)CN(C(=O)CCl)CC2` as the compound, how does the inhibition read?
Answer: 83.7% (active)

Question: Which inhibition does the source give for `CCCCCCCCc1nnc(N)s1` here?
Answer: 89.3% (active)

Question: For `COc1ccc(NCC(=O)NCC(F)(F)F)cc1Cl`, which inhibition is on record?
Answer: 95.5% (active)

Question: For `Cc1ccc(S(=O)(=O)N(C)CCOc2ccccc2C)s1`, which inhibition is on record?
Answer: 55.1% (active)

Question: Which inhibition does the source give for `O=C(Cc1c[nH]c2cccc(Br)c12)OCC1CC1` here?
Answer: -40.3%

Question: For `COc1ccc(-c2noc(CN3CCC(O)(c4cccc(C(F)(F)F)c4)CC3)n2)cc1`, which inhibition is on record?
Answer: 56.9% (active)

Question: With `CC(NC(=O)c1cc(Br)ccc1O)c1ccccc1` (configuration not stated) as the compound, how does the inhibition read?
Answer: 17.3%

Source: PubChem BioAssay AID1259343 (VanderVen Lab, College of Veterinary Medicine, Cornell …, 2017)
